Results published in PubChem BioAssay (NCATS).
Values joined by “and” are separate entries in the source; they are usually repeats but may differ in a detail not shown here. Equal entries are not always repeated. Inconclusive results are not listed. Where a call stands in place of a potency, no number is given. A number with no mark means an inactive call. Active and inactive are the calls of the source. The call rests on the fitted dose curve; in most records, active means well fitted curve in the direction sought with a large enough effect; inconclusive means small, poorly fitted or top-dose-only effect, or another doubt; inactive means no such curve, though single readings can be large; an effect the other way counts as inactive or inconclusive. Where a SMILES comes first, the peptide text is derived from it. [ ]: non-standard residue; d: D form. ξ: configuration not given here. ξPhe(βξ-Me) = CC(c1ccccc1)C(N)C(=O)O; GABA = NCCCC(=O)O

Tests used:
[1] = Primary qHTS for inhibitors of nuclear receptor binding SET domain protein 2 (NSD2) in an isogenic RCH-ACV NSD2 p.E1099K mutant (9B) (AID 1645876)
[2] = Primary qHTS for inhibitors of nuclear receptor binding SET domain protein 2 (NSD2) in an RCH-ACV wild type WT cells (2C) (AID 1645877)
Further: nearly all actives have a fitted effect of over 70% in size.
Potency means the concentration at half of the fitted maximal effect.

## CC(C)CC(=O)OC[C@H]1O[C@@](COC(=O)CC(C)C)(O[C@H]2O[C@H](CO)[C@@H](O)[C@H](O)[C@H]2OC(=O)CC(C)C)[C@@H](OC(=O)CC(C)C)[C@@H]1O
[1]
  Potency: inactive
[2]
  Potency: inactive

## COC1CC(OC2CCC3(C)C(=CCC4C3CCC3(C)C(C(C)O)CCC43O)C2)OC(C)C1OC1OC(C)C(OC2OC(COC3OC(COC4OC(CO)C(O)C(O)C4O)C(O)C(O)C3O)C(O)C(O)C2O)C(OC)C1O (centres undefined)
[1]
  outcome: inactive [at 9.23 µM]
[2]
  outcome: inactive [at 9.23 µM]

## C/C=C(\C)C(=O)O[C@H]1[C@H](O)[C@]2(COC(C)=O)[C@H](O)C[C@]3(C)C(=CCC4[C@@]5(C)CC[C@H](O[C@@H]6O[C@H](C(=O)O)[C@@H](O[C@@H]7O[C@H](CO)[C@@H](O)[C@H](O)[C@H]7O)[C@H](O)[C@H]6O[C@@H]6O[C@H](CO)[C@@H](O)[C@H](O)[C@H]6O)[C@](C)(CO)C5CC[C@]43C)[C@@H]2CC1(C)C (some centres undefined)
[1]
  activity change, negative = viability loss: 0.0444% [at 9.23 µM]
[2]
  activity change, negative = cell killing: -12.8% [at 9.23 µM]

## CC(=O)O[C@@H]1[C@H](O[C@@H]2O[C@H](CO)[C@@H](O)[C@H](O)[C@H]2O)[C@@H](O[C@@H]2O[C@@H](C)[C@H](O)[C@@H](O[C@@H]3O[C@H](CO)[C@@H](O)[C@H](O)[C@H]3O)[C@H]2O)[C@H](OC(=O)C23CCC4(C)C(=CCC5C6(C)CC(O)C(O[C@@H]7O[C@H](C(=O)O)[C@@H](O)[C@H](O)[C@H]7O)C(C)(C(=O)O)C6CCC54C)C2CC(C)(C)CC3O)O[C@@H]1C (some centres undefined)
[1]
  outcome: inactive [at 9.23 µM]
[2]
  activity change, negative = cell killing: 0.269% [at 9.23 µM]

## CCOc1cc2ncc(C#N)c(Nc3ccc(OCc4ccccn4)c(Cl)c3)c2cc1NC(=O)/C=C/CN(C)C
[1]
  Potency: 282 nM (active) and 1.32 µM (active)
[2]
  Potency: 282 nM (active) and 833 nM (active)

## C=CC(C)(O)CC/C=C(\C)C(=O)OCC1OC(OC2CCC3(C)C(CCC4(C)C3CC=C3C5CC(C)(C)C(O)CC5(C(=O)O)CCC34C)C2(C)C)C(O)C(OC2OC(CO)C(O)C(OC3OC(CO)C(O)C(OC4OC(COC5OC(CO)C(O)C(O)C5O)C(O)C(O)C4O)C3O)C2O)C1O (centres undefined)
[1]
  outcome: inactive [at 9.23 µM]
[2]
  activity change, negative = cell killing: 4.93% [at 9.23 µM]

## CC1(C)CC[C@]2(C(=O)O)CC[C@]3(C)C(=CCC4[C@@]5(C)C[C@@H](O)[C@H](O)C(C)(C)C5CC[C@]43C)[C@@H]2[C@@H]1O (some centres undefined)
[1]
  Potency: inactive
[2]
  Potency: inactive

## C=C1CC2C3(C)C(OC(C)=O)CC(=O)OC(C)(C)C3C(O)C(OC(C)=O)C2(C)C2C(=O)OC(C)C(=O)C12C (centres undefined)
[1]
  Potency: inactive
[2]
  Potency: inactive

## C[C@H]1CC[C@@]2(OC1)O[C@H]1CC3C4CC=C5C[C@H](O)C[C@@H](O[C@@H]6O[C@@H](C)[C@H](O)[C@@H](O)[C@H]6O[C@@H]6O[C@@H](C)[C@H](O)[C@@H](O)[C@H]6O)[C@]5(C)C4CC[C@]3(C)[C@H]1[C@@H]2C (some centres undefined)
[1]
  Potency: inactive
[2]
  Potency: inactive

## COc1cc(/C=C/CO)ccc1O[C@@H]1O[C@H](CO)[C@@H](O)[C@H](O)[C@H]1O
[1]
  Potency: inactive
[2]
  Potency: inactive

## NCc1ccc(OCCCc2sc(-c3ccc4c(c3)/C(=N/Nc3nc5ccccc5s3)CCC4)nc2C(=O)O)cc1
[1]
  Potency: inactive
[2]
  Potency: 5.15 µM (active)

## CC1NC(=O)CNC(=O)C(C(C)C)NC(=O)C2CCCN2C(=O)C(C(C)C)NC(=O)C(Cc2c[nH]c3ccccc23)NC1=O (centres undefined) (cyclo(GAWVPV); configuration not given here)
[1]
  Potency: inactive
[2]
  Potency: inactive

## OCC1OC(Oc2cc(O)c3c(c2)OC(c2ccc(O)cc2)C(O)C3)C(O)C1O (centres undefined)
[1]
  Potency: inactive
[2]
  Potency: inactive

## O=C(/C=C/c1ccc(O)cc1)OCC1=CC2OC(=O)C3=CO[C@@H](O[C@@H]4O[C@H](CO)[C@@H](O)[C@H](O)[C@H]4O)[C@H]1[C@@H]32 (some centres undefined)
[1]
  Potency: inactive
[2]
  Potency: inactive

## CC1=C2C3OC(=O)C(C)C3(O)CCC2(C)CCC1=O (centres undefined)
[1]
  Potency: inactive
[2]
  Potency: inactive

## COc1cc(COC2OC(CO)C(O)C(O)C2O)cc(OC)c1O (centres undefined)
[1]
  Potency: inactive
[2]
  Potency: inactive

## COc1cc(C[C@H]2COC(=O)[C@@H]2Cc2ccc(O)c(OC)c2)ccc1O
[1]
  Potency: inactive
[2]
  Potency: inactive

## COc1cc(-c2cccc(O)c2)cc2c1OCO2
[1]
  Potency: inactive
[2]
  Potency: inactive

## CC(=O)O[C@H]1[C@H](Oc2ccccc2COC(=O)C2(O)C=CCCC2=O)O[C@H](CO)[C@@H](O)[C@@H]1O (some centres undefined)
[1]
  Potency: 8.93 µM (active)
[2]
  Potency: 7.09 µM (active)

## C[C@@H]1C(=O)O[C@H]2CC34[C@H]5C[C@@H](C(C)(C)C)C36[C@@H](OC(=O)[C@@H]6O)OC4(C(=O)O5)[C@]21O (some centres undefined)
[1]
  Potency: inactive
[2]
  Potency: inactive

## CC(=O)OCCC(C)CCC1C(C)(O)CCC2C(C)(C)CCCC21C (centres undefined)
[1]
  Potency: inactive
[2]
  Potency: inactive

## CC(=O)Oc1cc2c(s1)CCN([C@H](C(=O)C1CC1)c1ccccc1F)C2
[1]
  Potency: inactive
[2]
  Potency: inactive

## CC(C)CC1NC(=O)C(C(C)c2ccccc2)NC(=O)C(C(C)C)NC(=O)C(C)NC(=O)CCCNC(=O)C(Cc2c[nH]c3ccccc23)NC(=O)C(C)NC1=O (stereo not drawn) (cyclo([GABA]AV[ξPhe(βξ-Me)]LAW); configuration not given here)
[1]
  Potency: inactive
[2]
  Potency: inactive

## N#Cc1ccnc(N2C(=O)CC[C@H]2C(=O)N(c2cncc(F)c2)[C@H](C(=O)NC2CC(F)(F)C2)c2ccccc2Cl)c1
[1]
  Potency: inactive
[2]
  Potency: inactive

## C/C(=C/CCC(CO)C1CCC2(C)C3CCC4C(C)(C)C(OC5OC(CO)C(O)C(O)C5O)CC(O)C45CC35CCC12C)COC1OC(CO)C(O)C(O)C1O (centres undefined)
[1]
  Potency: inactive
[2]
  Potency: inactive

## CC(C)CC1(C(=O)OCc2ccc(O[C@@H]3O[C@H](CO)[C@@H](O)[C@H](O)[C@H]3O)cc2)CC(=O)OC(C(=O)O)CC(=O)OCC2OC(O1)C(OC(=O)/C=C/c1ccc(O)cc1)C(O)C2O (some centres undefined)
[1]
  activity change, negative = viability loss: 1.01% [at 9.23 µM]
[2]
  activity change, negative = cell killing: 0.208% [at 9.23 µM]

## C[C@@H]1O[C@@H](O[C@H]2[C@H](OC(=O)[C@]34CCC(C)(C)C[C@H]3C3=CCC5[C@@]6(C)C[C@H](O)[C@H](O[C@@H]7O[C@H](CO)[C@@H](O[C@@H]8O[C@H](CO)[C@@H](O)[C@H](O)[C@H]8O)[C@H](O)[C@H]7O)[C@@](C)(CO)C6[C@H](O)C[C@@]5(C)[C@]3(C)C[C@H]4O)OC[C@H](O)[C@@H]2O)[C@H](O)[C@H](O)[C@H]1O[C@@H]1OC[C@@H](O)[C@H](O[C@@H]2OC[C@](O)(CO)[C@H]2O)[C@H]1O (some centres undefined)
[1]
  activity change, negative = viability loss: -3.67% [at 9.23 µM]
[2]
  activity change, negative = cell killing: 2.2% [at 9.23 µM]

## C1CCN2CC3C[C@@H](CN4CCCC[C@@H]34)[C@H]2C1
[1]
  Potency: inactive
[2]
  Potency: inactive

## CC(NC(=O)CC(=O)O)c1nc2ccccc2c(=O)[nH]1 (centres undefined)
[1]
  Potency: inactive
[2]
  Potency: inactive

## COc1cc(C/C(=C/NC(C)=O)N(CC(=O)Cc2ccccc2)C(C)=O)cc2c1OCO2
[1]
  Potency: inactive
[2]
  Potency: inactive

## COC(=O)C1=CO[C@@H](O[C@@H]2O[C@H](CO)[C@@H](O)[C@H](O)[C@H]2O)[C@@H]2[C@@H](C(=O)OC)[C@@H](O)C(O)[C@H]12 (some centres undefined)
[1]
  Potency: inactive
[2]
  Potency: inactive

## COc1ccccc1CC(C(=O)O)N(C)C(=O)c1ccccc1 (centres undefined)
[1]
  Potency: inactive
[2]
  Potency: inactive

## CC1=CC(=O)C[C@H]2[C@@H]1CC[C@@H](C)[C@]21CO[C@H](c2ccoc2)C1=O
[1]
  Potency: inactive
[2]
  Potency: inactive

## C[C@@H]1CC[C@H]2C(C)(C)[C@H](O)[C@H](O)C[C@]2(C)[C@@]12Cc1c(O)cc3c(c1O2)CNC3=O
[1]
  Potency: inactive
[2]
  Potency: inactive

## CC(=O)c1c(O)cc2c(c1C)C(=O)CC(O)C2 (centres undefined)
[1]
  Potency: inactive
[2]
  Potency: inactive

## O=C(/C=C/c1ccc(O)c(O)c1)OCc1ccccc1O[C@@H]1O[C@H](CO)[C@@H](O)[C@H](O)[C@H]1O
[1]
  Potency: inactive
[2]
  Potency: inactive

## CC(=O)O[C@@H]1C[C@@]23C[C@@]24CC[C@H](OC2OC[C@@H](O)[C@H](O)[C@H]2O)C(C)(C)[C@@H]4CC[C@H]3[C@]2(C)CC3OC4(C[C@@H](C)C3[C@@]12C)OCC1(C)OC14 (some centres undefined)
[1]
  Potency: inactive
[2]
  Potency: inactive
